Only some compounds are listed: those with a hit (about 21% of all), similar ones and a draw of the others.
IL-1B inflam inh = qHTS for Inhibitors of Inflammasome Signaling: IL-1-beta AlphaLISA Primary Screen; THP-1 LPS/ATP IL-1B secretion, AlphaLISA, 16 h; hits give low values; activity change, % at 57.5 µM; 360,000 compounds, 4.7% hits; AID 743279, 2014; in the data active = activity change below about -50%; inconclusive = mostly about -30% to -49%
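Secreted IL-1B measured by AlphaLISA bead assay after 16 h compound exposure of THP-1 cells; compounds (final up to 57.5 uM) added 1 h before LPS (250 ng/mL) and ATP (1.25 mM) stimulation; lower signal means less secretion.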
DT40 TDP1 no CPT = qHTS for Inhibitors of human tyrosyl-DNA phosphodiesterase 1 (TDP1): qHTS in cells in absence of CPT | DT40 Tdp1-/- hTDP1 cells, no CPT, ATP luminescence, 48 h | Potency, µM (highest dose often 46.2 µM), inactives show at the highest dose activity change, negative = growth inhibition, most hits filed as inhibitors | 420,000 compounds, 15% hits | AID 686978, 2013; note: potency is the fitted concentration of half-maximal effect; nearly all actives have a fitted effect of over 55% in size
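Cells were dispensed at 400 per well, compounds added by pin tool, plates incubated ≥48 hr at 37 °C, then CellTiter-Glo added for 30 min at room temperature before luminescence reading. Line: DT40 Tdp1-/- complemented with hTDP1; camptothecin omitted.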
RORgamma inh = qHTS for inhibitors of ROR gamma transcriptional activity. Nuclear receptor ROR-gamma (Mus musculus), P51450. Drosophila S2 Gal4-RORgamma UAS-luciferase reporter, 20 h. Potency, µM (titrated, usually from 53.6 µM), inactives show top-dose activity change, negative = inhibition, usual class: inhibitors. 310,000 compounds, 5.4% hits. AID 2551, 2010; note: potency is the fitted concentration of half-maximal effect; nearly all actives have a fitted effect of over 60% in size
Target sequence (P51450 whole entry, looked up, the tested form may be a part): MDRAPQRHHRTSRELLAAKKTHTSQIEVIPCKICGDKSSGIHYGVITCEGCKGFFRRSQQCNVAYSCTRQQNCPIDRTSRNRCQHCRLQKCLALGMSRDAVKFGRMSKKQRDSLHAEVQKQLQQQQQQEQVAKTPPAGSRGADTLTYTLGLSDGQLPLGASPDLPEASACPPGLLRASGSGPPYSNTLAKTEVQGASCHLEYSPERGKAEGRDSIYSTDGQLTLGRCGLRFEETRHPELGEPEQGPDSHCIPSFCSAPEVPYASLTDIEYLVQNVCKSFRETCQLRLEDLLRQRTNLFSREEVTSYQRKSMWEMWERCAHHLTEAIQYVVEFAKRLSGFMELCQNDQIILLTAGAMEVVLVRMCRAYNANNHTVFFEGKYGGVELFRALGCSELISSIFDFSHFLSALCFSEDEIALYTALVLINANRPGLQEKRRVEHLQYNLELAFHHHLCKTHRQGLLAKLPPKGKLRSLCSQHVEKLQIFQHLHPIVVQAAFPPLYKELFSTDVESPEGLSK
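Stably transfected Drosophila Schneider cells are the test system, with ROR gamma fused to Gal4 and luciferase under UAS control; luminescence is read after 20 hr of 700 uM copper sulfate induction at ambient temperature.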
DT40 TDP1 CPT = qHTS for Inhibitors of human tyrosyl-DNA phosphodiesterase 1 (TDP1): qHTS in cells in presence of CPT; chicken DT40 Tdp1-/-;hTDP1 cells + 20 nM CPT, ATP luminescence, 48 h; 420,000 compounds, 12% hits; Potency, µM (series often up to 46.2 µM), inactives show at the top dose activity change, negative = growth inhibition, actives largely listed as inhibitors; note: potency is the fitted concentration of half-maximal effect; nearly all actives have a fitted effect of over 55% in size
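Cell growth measured by CellTiter-Glo luminescence after a minimum 48 h, 37 C compound exposure with 20 nM CPT in Tdp1-knockout DT40 cells stably expressing hTDP1, seeded 400/well; qHTS titration format.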
ELG1 DNA repair = qHTS screen for small molecules that inhibit ELG1-dependent DNA repair in human embryonic kidney (HEK293T) cells expressing luciferase-tagged ELG1; 330,000 compounds, 2.3% hits; Potency, µM (highest dose often 46.1 µM), inactives show top-dose activity change, negative = inhibition, most hits filed as inhibitors; HEK293T ELG1-luciferase reporter, luminescence, 16 h; DNA damage induced by 5-fluorouridine; AID 504467, 2011; note: potency is the fitted concentration of half-maximal effect; nearly all actives have a fitted effect of over 55% in size
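Luminescence from the luciferase reporter, measured 30 min after ONE-Glo reagent at room temperature, was the read-out. Beforehand, 2,000 cells per well were exposed for 16 hr at 37 °C to 5-fluorouridine together with compound or vehicle.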
VP16 counter = VP16 counterscreen qHTS for inhibitors of ROR gamma transcriptional activity. Drosophila S2 Gal4-VP16 UAS-luciferase, luminescence, 20 h. Potency, µM (titrated, usually from 53.6 µM), inactives show at the top dose activity, negative = inhibition, actives largely listed as inhibitors. 310,000 compounds, 3.5% hits. AID 2546, 2010;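 note: Gal4-VP16 expression switched on by copper sulfate through the metallothionein promoter; potency is the fitted concentration of half-maximal effect; nearly all actives have a fitted effect of over 50% in size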
* marks the source's active call; other numbers are inactive results. Unless noted, calls come from the whole dose curve; as a rule, active = well fitted curve in the direction sought with a large enough effect; inconclusive = small, poorly fitted or top-dose-only effect, or another doubt; inactive = no such curve, though single readings can be large; an effect the other way counts as inactive or inconclusive. % is set by controls: 0 for no effect and ±100 for the full control effect.

O=C(c1cnccn1)N1CCc2c([nH]c3ccccc23)C1c1cccc(Cl)c1 (stereo unspecified) was read as IL-1B inflam inh 9.8, DT40 TDP1 no CPT -10.9%, RORgamma inh 4.7%, DT40 TDP1 CPT -25.4%, ELG1 DNA repair -17.9% and VP16 counter 12.7%.
COc1ccc(NC(=O)CSc2nc3ccccc3nc2N2CCOCC2)cc1 was read as IL-1B inflam inh -22.2, DT40 TDP1 no CPT -25.7%, RORgamma inh -21.4%, DT40 TDP1 CPT -8.6%, ELG1 DNA repair inconclusive and VP16 counter -0.3%.
Screening CCCCNC(=O)c1nc(C2CCN(S(=O)(=O)c3csc(C(=O)O)c3)CC2)oc1-c1ccccc1 returned IL-1B inflam inh 20.6, DT40 TDP1 no CPT 1.2% and DT40 TDP1 CPT -5.9%.
`O=C(NC(=S)Nc1ccccc1Br)c1cccnc1` gave IL-1B inflam inh 0.0, DT40 TDP1 no CPT inconclusive, RORgamma inh 10µM*, DT40 TDP1 CPT 1.5%, ELG1 DNA repair inconclusive and VP16 counter 17.8µM*.
`CCOCc1nc(N)nc(N)c1-c1cccc(Cl)c1` gave IL-1B inflam inh 11.5, DT40 TDP1 no CPT 7.31µM* and DT40 TDP1 CPT 8.2µM*.
`O=[N+]([O-])c1ccc(COP(=O)(O)OCc2ccc([N+](=O)[O-])cc2)cc1` gave IL-1B inflam inh 11.5, DT40 TDP1 no CPT -14.5% and DT40 TDP1 CPT -0.5%.
For COc1ccc(NC(=S)NC(NC(C)=O)C(Cl)(Cl)Cl)c([N+](=O)[O-])c1 (stereo unspecified) the results were IL-1B inflam inh -54.4*, DT40 TDP1 no CPT -18.6%, RORgamma inh inconclusive, DT40 TDP1 CPT 2.9%, ELG1 DNA repair 4.2% and VP16 counter -1.9%.
NC(=S)Nc1cccc2cc3ccccc3cc12 was read as IL-1B inflam inh -23.3, DT40 TDP1 no CPT inconclusive, RORgamma inh 12.6µM*, DT40 TDP1 CPT -28.3%, ELG1 DNA repair 2.6% and VP16 counter -82.5%.
CCCN(C(=O)COc1cc(=O)n(CC)c2ccccc12)c1ccc(C(C)C)cc1 was read as DT40 TDP1 no CPT 10.3µM* and DT40 TDP1 CPT 16.4µM*.
`CC(C)(C)OC(=O)NCc1ccc(NC(=O)c2nc[nH]c2C(=O)N[C@@H](Cc2ccccc2)C(=O)OC(C)(C)C)cc1` gave IL-1B inflam inh inconclusive, DT40 TDP1 no CPT 11.6µM*, RORgamma inh 7.08µM*, DT40 TDP1 CPT 14.6µM*, ELG1 DNA repair inconclusive and VP16 counter 11.2µM*.
For COc1ccc(NC(=O)c2cc(SC)ccc2Cl)cc1 the results were IL-1B inflam inh inconclusive, DT40 TDP1 no CPT inconclusive, RORgamma inh 30.6%, DT40 TDP1 CPT 23.1µM*, ELG1 DNA repair -25.4% and VP16 counter inconclusive.
Screening CC(C)C[C@H](NC(=O)OCC1c2ccccc2-c2ccccc21)C(=O)O returned IL-1B inflam inh 7.8, DT40 TDP1 no CPT -12.8% and DT40 TDP1 CPT -3.0%.
CN1/C(=C\C(=O)c2cccs2)Sc2ccccc21 was read as IL-1B inflam inh -13.7, DT40 TDP1 no CPT 10.3µM*, RORgamma inh inconclusive, DT40 TDP1 CPT inconclusive, ELG1 DNA repair inconclusive and VP16 counter -25.2%.
Screening COCCNC(=O)C1(C)CCN(C(=O)c2sccc2C)C1 (stereo unspecified) returned IL-1B inflam inh 0.0, DT40 TDP1 no CPT -11.7% and DT40 TDP1 CPT -8.3%.
For C=CCC(=O)N1CCCC(CCC(=O)NCc2ccccc2F)C1 (stereo unspecified) the results were IL-1B inflam inh -9.2, DT40 TDP1 no CPT -22.5%, RORgamma inh 17.1%, DT40 TDP1 CPT 2.0%, ELG1 DNA repair inconclusive and VP16 counter 4.6%.
Screening CC(C)C[C@H](NC(=O)[C@H](Cc1ccccc1)NC(=O)CNC(=O)[C@H](CCC(=O)O)NC(=O)[C@H](CCCNC(=N)N)NC(=O)[C@H](C)NC(=O)[C@H](C)NC(=O)[C@@H](N)CC(=O)O)C(=O)N[C@@H](CC(=O)O)C(=O)N[C@H](C(=O)N[C@@H](CC(C)C)C(=O)N[C@H](C(=O)N[C@H](C(=O)N[C@@H](CC(C)C)C(=O)N[C@@H](Cc1cnc[nH]1)C(=O)N[C@@H](CCCNC(=N)N)C(=O)N[C@@H](C)C(=O)NCC(=O)N[C@@H](C)C(=O)N[C@@H](CCCNC(=N)N)C(=O)O)C(C)C)C(C)C)[C@@H](C)O returned RORgamma inh 2.2% and VP16 counter 12.4%.
`Cc1ccccc1CNC(=O)CCSCc1cnn(-c2ccccc2)c1-n1cccc1` gave DT40 TDP1 no CPT 16.4µM* and DT40 TDP1 CPT inconclusive.
`O=C(NC1CCCC1)C(c1ccco1)N1CCN(c2c(Cl)cncc2Cl)CC1` (stereo unspecified) gave IL-1B inflam inh -15.4, DT40 TDP1 no CPT inconclusive and DT40 TDP1 CPT inconclusive.
`C=CCNC(=S)Nc1ccc(C(N)=O)cc1` gave IL-1B inflam inh -1.3, DT40 TDP1 no CPT -4.1%, RORgamma inh -0.2%, DT40 TDP1 CPT 13.4%, ELG1 DNA repair -0.6% and VP16 counter -2.3%.
Screening O=C(/C=C/CCc1ccc2c(c1)OCO2)N1CCCCC1 returned IL-1B inflam inh -12.9, DT40 TDP1 no CPT -23.5%, DT40 TDP1 CPT 0.8% and ELG1 DNA repair inconclusive.
`CC(C)(C)NC(=O)C(C1CC1)n1c(=O)c(-c2ccco2)nc2ccccc21` (stereo unspecified) gave IL-1B inflam inh -11.8, DT40 TDP1 no CPT 16.4µM* and DT40 TDP1 CPT inconclusive.
Screening Cc1cc(CC(C)C)n(-c2nc3ccccc3c(=O)n2OCC(=O)N(C)C)n1 returned IL-1B inflam inh -14.3, DT40 TDP1 no CPT -19.4%, RORgamma inh 2.24µM*, DT40 TDP1 CPT -13.9%, ELG1 DNA repair inconclusive and VP16 counter 6.31µM*.
Screening O=C(O)Cc1c(Cl)ccc(Cl)c1Cl returned RORgamma inh -8.3% and VP16 counter -10.3%.
`CCOc1ccc(NCc2cccn2-c2nnc(N3CCC(C(=O)NCCc4ccc(OC)c(OC)c4)CC3)s2)cc1` gave DT40 TDP1 no CPT 10.3µM* and DT40 TDP1 CPT inconclusive.
For Cc1ccc(N2C(=O)[C@@H]3[C@H](C2=O)C2c4ccccc4C=CN2[C@@H]3C(=O)c2ccco2)cc1 (stereo partly specified) the results were IL-1B inflam inh 33.4, DT40 TDP1 no CPT inconclusive, RORgamma inh 12.9%, DT40 TDP1 CPT inconclusive, ELG1 DNA repair 11.3% and VP16 counter 16.8%.
